Over roughly 110,000 compounds, “z-score” has its median near -0.1; the highest 2% begin near 2. The entries come from a sample that favours the highest values as a whole. Activity calls are given as the source filed them.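 The calls were made as follows: active = z-score in the third read window above 3 or below -3; inactive = the rest.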

For the test, the target named is Metabotropic glutamate receptor 8 (Rattus norvegicus) (UniProt P70579). The test can be described thus: rat mGluR8 modulators via GIRK flux, primary screen, cell-based, thallium flux, HTS (AID 488969). The conditions noted are these: HEK293 rat mGluR8, GIRK (G protein-gated inwardly rectifying potassium channel) thallium flux, FluoZin2; at 10 µM; stronger effect = higher value; submaximal glutamate (EC20) added with thallium.
Chain of Metabotropic glutamate receptor 8 (Rattus norvegicus) (P70579 whole entry, looked up): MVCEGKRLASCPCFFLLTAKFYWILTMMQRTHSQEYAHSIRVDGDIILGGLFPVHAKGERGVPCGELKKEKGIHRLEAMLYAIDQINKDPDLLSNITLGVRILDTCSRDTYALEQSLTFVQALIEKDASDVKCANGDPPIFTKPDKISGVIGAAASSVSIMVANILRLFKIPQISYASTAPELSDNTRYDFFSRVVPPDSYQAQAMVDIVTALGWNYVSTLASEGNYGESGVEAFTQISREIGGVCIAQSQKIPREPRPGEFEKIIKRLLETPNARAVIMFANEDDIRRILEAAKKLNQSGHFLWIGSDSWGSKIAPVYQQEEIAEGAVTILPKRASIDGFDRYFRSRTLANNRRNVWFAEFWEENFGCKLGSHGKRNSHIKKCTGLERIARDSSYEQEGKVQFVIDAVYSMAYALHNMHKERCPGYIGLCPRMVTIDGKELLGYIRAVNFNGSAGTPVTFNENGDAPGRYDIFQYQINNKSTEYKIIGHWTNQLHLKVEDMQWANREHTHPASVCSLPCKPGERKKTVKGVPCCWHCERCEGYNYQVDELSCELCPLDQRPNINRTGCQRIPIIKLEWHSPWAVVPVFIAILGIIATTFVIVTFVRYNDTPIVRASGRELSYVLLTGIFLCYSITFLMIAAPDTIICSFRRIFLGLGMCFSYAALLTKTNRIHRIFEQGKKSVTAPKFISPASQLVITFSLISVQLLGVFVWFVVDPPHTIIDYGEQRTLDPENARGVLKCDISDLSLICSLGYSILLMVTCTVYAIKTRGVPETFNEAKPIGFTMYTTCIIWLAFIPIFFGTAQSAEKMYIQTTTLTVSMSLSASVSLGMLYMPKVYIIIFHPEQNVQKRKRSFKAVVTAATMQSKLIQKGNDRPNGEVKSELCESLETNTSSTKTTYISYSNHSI
Regarding `c1ccc(-n2ncc3c(N4CCCCC4)ncnc32)cc1`, the z-score is -0.259. In turn, `CC1CCC(NC(=O)Cn2c(=O)[nH]c3ccsc3c2=O)CC1` (stereo unspecified) registered a z-score of -0.274. To `COn1c(=O)c(=O)n(O)c2ccccc21` belongs -0.141; to `CN(C)/C=N/C(=S)Nc1ccc(Br)cc1F`, 1.46; to `O=C(Nc1ccc(Br)c(C(F)(F)F)c1)c1ccccc1`, 0.42. For `Cc1ccccc1C(=O)NNC(=O)C(=O)Nc1cccc(Cl)c1C` the value was 6.02 (active). As for `CCOc1ccccc1N(CC(=O)Nc1ccccc1C(=O)O)S(C)(=O)=O`, the z-score was 0.403. To `COc1ccc(OCC(=O)NC(=S)Nc2ccc(N3CCOCC3)c(Cl)c2)cc1` belongs 2.19; to `CC1=C(C)C(c2ccccc2)NC(=S)N1` (stereo unspecified), 3.39 (active). For `Cc1c(Nc2nc3ccccc3nc2NS(=O)(=O)c2ccccc2)c(=O)n(-c2ccccc2)n1C` the value was -0.716; for `COC(=O)c1cnn(-c2cc(Oc3cccc(C)c3)ncn2)c1N`, 0.309. To `Cc1ccc(CNC(=O)Cc2csc(Nc3nc(=S)[nH]c4ccccc34)n2)cc1` belongs 10.7 (active). Turning to `C=CCOc1ccc(/C(O)=C2\C(=O)C(=O)N(CCCOC)C2c2ccc(O)c(OC)c2)cc1` (stereo unspecified), the z-score was -0.44. Consider `CS(=O)(=O)N(CC(=O)NCCSc1ccccc1)c1ccc2c(c1)OCO2`, for which the z-score was 1.46.

Turning to `COC(=O)C1(S(=O)(=O)c2cc(Br)cc3c2N(C(C)=O)CC3)CC1`, the z-score was -0.117. `O=C(CNc1n[nH]c(=O)[nH]c1=O)N/N=C/c1cccnc1` showed a z-score of -0.114. With `COc1ccccc1C(OC(=O)c1ccco1)C(=O)NC(C)(C)C` (stereo unspecified), the z-score was -0.346. `CNC(=S)N1CCN(c2cccc(OC)c2)CC1` registered a z-score of 0.273. Consider `O=C(O)c1ccccc1C(=O)Nc1n[nH]c(=S)s1`, for which the z-score was -0.153.

With `O=C(CN(Cc1ccccc1)C1=NCCS1)c1ccccc1`, the z-score worked out at -0.754. To `CC12CCC(C(=O)N(CSC(=S)N/N=C\c3ccccc3)C1=O)C2(C)C` (stereo unspecified) belongs 16.4 (active); to `O=C(Nc1ccc2c(c1)OCO2)N1CCN(c2ccccc2Cl)CC1`, -0.291; to `O=C(O)c1cc(S(=O)(=O)Nc2ccccc2C(=O)O)ccc1O`, -0.576. Compound `CCOCCCNC(=O)/C(C#N)=C/c1ccc(-c2ccc(S(=O)(=O)N3CCOCC3)cc2)o1` returned a z-score of 2.32. Turning to `O=S(=O)(Nc1cc(Cl)ccn1)c1ccc(Cl)cc1`, the z-score was 0.404.

Consider `O=C(NC1CCCC1)C(Cc1ccccc1)n1cccc1` (stereo unspecified), for which the z-score came to 0.182. To `Cc1ccc(C)c(NC(=S)NC(NC(=O)/C=C/c2ccccc2)C(Cl)(Cl)Cl)c1` (stereo unspecified) belongs -0.264; to `Cc1ccc(/C=C/S(=O)(=O)N2CCC(C(=O)O)CC2)cc1`, -0.628; to `CCOC(=O)Cc1csc(NC(=O)c2ccc(Cl)nc2)n1`, 0.0254. `CCOC(=O)C(C)n1cnc2c1c(=O)[nH]c(=O)n2C` (stereo unspecified) displayed a z-score of -0.374. In the case of `CC(=O)Nc1cc2c(cc1NC(=O)Cn1nc(-c3ccc4c(c3)OCCO4)ccc1=O)OCCO2`, the z-score came to -0.275. Compound `COCCn1c(SCC(=O)c2ccc3c(c2)OCCO3)nnc1-c1ccoc1C` came in with a z-score of -0.231.

Turning to `CC(=O)c1cccc(NC(=O)c2ccc(N(Cc3ccccc3)S(C)(=O)=O)cc2)c1`, the z-score worked out at -0.207. For `COc1c(Cl)cc(Cl)cc1CNCCNCCO` the value was 0.598; for `Cc1cc(C)nc(N2CCCC(C(=O)NCCC3=CCCCC3)C2)n1` (stereo unspecified), 0.000737.

Turning to `O=C(c1ccccc1)c1ccc(OCC(O)CN2CCN(S(=O)(=O)N3CCCCC3)CC2)cc1` (stereo unspecified), the z-score was 0.198.

Compound `CC1CCc2sc(C(=O)N/N=C/C3CCCCC3)cc2C1` (stereo unspecified) registered a z-score of -0.764.

In turn, `Cc1cccc(C(C)(C)C)c1OCCOCCN1CCCC1` gave a z-score of 0.391. For `CC(C)c1nc(NCCN2CCOCC2)c(C#N)c2c1COC(C)(C)C2` the value was -0.502; for `CC1(C)CC(=O)c2cnc(N3CCc4ccccc4C3)nc2C1`, 0.63.

`CCCCOc1ccc(C(=O)N2CC(C)OC(C)C2)cc1` (stereo unspecified) showed a z-score of -0.154. For `CN(c1ccc(OCC(=O)OCC(=O)Nc2ccc(F)cc2)cc1)S(=O)(=O)c1ccc(Cl)cc1` the value was -0.231; for `COc1cccc(N(C(=O)Cn2nnc(-c3ccc(C)o3)n2)C(C(=O)NC(C)(C)C)c2cccs2)c1` (stereo unspecified), 0.439; for `COC(=O)c1sc(NC(=S)NC(=O)c2cccc(C)c2)nc1C`, 4.51 (active). Consider `COc1ccc(C(=O)NNC(=S)NC(=O)c2cc(-c3ccccc3)nc3ccccc23)cc1`, for which the z-score worked out at 2.35.

For the compound `CCSc1nnc(NC(=O)C(Cc2ccccc2)n2cccc2)s1` (stereo unspecified), the z-score was 4.24 (active).

The compound `CC(C)CNS(=O)(=O)c1ccc(S(=O)(=O)NC2CCOC(C)(C)C2)cc1` (stereo unspecified) showed a z-score of -0.235. For `CCCCCNCc1ccc(Br)cc1` the value was -0.224; for `S=c1[nH]c2ccc(Cl)cc2[nH]1`, 0.488.

The compound `CCC(c1nnnn1CCOC)N(Cc1ccc(C)cc1)Cc1cc2cc(OC)ccc2[nH]c1=O` (stereo unspecified) displayed a z-score of 0.378. In turn, `CCN=C1SC(C(=O)Nc2cccc(C)c2)CC(=O)N1CC` (stereo unspecified) registered a z-score of -0.145. Compound `CCCCC(=O)NC(=S)NNC(=O)CC#N` came in with a z-score of -0.265. The compound `COc1ccc2c(C)cc(=O)[nH]c2c1` gave a z-score of -0.159.

The compound `COC(=O)CSc1nc2ccccc2o1` returned a z-score of -0.541. To `COc1cc(-c2nc(-c3ccc(Br)o3)no2)cc(OC)c1OC` belongs -0.294; to `C=CCn1c(=N)n(CC(O)COc2ccccc2OC)c2ccccc21` (stereo unspecified), 1.12; to `COc1ccc(NC(=O)CCS(=O)(=O)c2ccccc2)c(OC)c1`, 0.256.

`O=C(Nc1cccnc1)c1cccs1`: the z-score came out at -0.52. For `O=C(NCC1CCCO1)C(c1cccs1)N(Cc1ccccc1Cl)C(=O)c1ccc(-c2ccccc2)[nH]1` (stereo unspecified) the value was 2.14; for `O=C(/C=C(\O)c1ccc(Cl)cc1)C(=O)NNC(=O)C(O)(c1ccccc1)c1ccccc1`, -0.125. To `CC1CCN(c2nc3ccccc3nc2N2CCC(C)CC2)CC1` belongs -0.169; to `CCCCNS(=O)(=O)c1ccc2c(c1)oc(=O)n2CC(=O)OCC`, 0.0209. For `CCS(=O)(=O)N1CCN(C(=O)COc2ccc(-c3ccccc3)cc2)CC1` the value was -0.0325; for `CCn1c(SCc2nc(-c3ccccc3)no2)nc2ccccc21`, 3.16 (active). The compound `CC(=O)c1nc(N2C(=O)CC(Cc3cccc(C)c3)C2=O)sc1C` (stereo unspecified) had a z-score of -0.395. As for `Cc1cccc(NC(=S)NC(=O)c2ccco2)n1`, the z-score is 3.93 (active). For `C=CCn1c(SCC(=O)Nc2sccc2C(N)=O)nc2ccc(Cl)cc2c1=O`, the z-score is 5.23 (active). To `Cc1[nH]n(-c2ccccc2)c(=O)c1S(=O)(=O)c1ccccc1` belongs -0.642.

In turn, `COC(=O)c1ccc(C(C(=O)NCc2ccccc2)N(Cc2ccco2)C(=O)c2cnccn2)cc1` (stereo unspecified) came in with a z-score of 0.053. For `Cc1ccccc1-c1nc(-c2ccc(NC(=O)c3ccc(Br)o3)cc2)no1` the value was 0.0114. For `Cc1ccc(N(CC(=O)NCc2cccnc2)S(C)(=O)=O)cc1C` the value was 0.196; for `CC(C)(C)NC(=O)/C(=C/c1ccco1)c1ccccc1`, -0.0597. To `COc1cc(/C=C2\SC(=S)NC2=O)ccc1OS(=O)(=O)c1ccccc1` belongs 15.1 (active); to `Cc1cc(NC(=O)c2cc3ccccc3oc2=O)no1`, 0.0723; to `COc1ccc(S(=O)(=O)NCCCCCC(=O)NCCCN2CCOCC2)cc1`, 2.89. The compound `Cc1ccc2c(Cl)cc(Cl)c(OCC(=O)NC(=O)NCc3ccco3)c2n1` gave a z-score of -0.127.
